# Hits are enriched below; roughly 12% of the tested compounds scored in any of these assays.
# Pf growth 96h: inhibits malaria parasite growth, 96 h; P. falciparum luciferase reporter growth, 96 h; actives 6.9% (n = 320,000); Potency, µM (top dose mostly 28.7 µM), without a hit: at the top dose activity change, negative = inhibition, hits mostly inhibitors; AID 504834; also: % is scaled to controls: 0 for no effect and ±100 for the full control effect
#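 Parasite growth measured via integrated firefly luciferase reporter in P. falciparum. Infected erythrocytes at 2% hematocrit, 0.05% parasitemia final were treated 96 hours at 37 C under 5% CO2, and luminescence was read.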
# Pf growth 48h: inhibits P. falciparum growth in the first generation, 48 h; P. falciparum luciferase growth in erythrocytes, 48 h; Potency, µM (series often up to 28.7 µM), for the others: at the highest dose activity change, negative = inhibition, hits mostly inhibitors; actives 5.9% (n = 310,000); AID 504832; also: % is scaled to controls: 0 for no effect and ±100 for the full control effect
#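 Cell-based growth assay: transgenic P. falciparum expressing firefly luciferase, cultured in red cells within RPMI 1640 containing 0.5% w/v Albumax, 24 mM bicarbonate and gentamycin. A drop in luciferase activity indicates inhibition.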
# Sm TGR inh: blocks Schistosoma mansoni thioredoxin glutathione reductase; Q962Y6; AID 485364; Potency, µM (series often up to 114 µM), without a hit: at the top dose activity change, negative = inhibition, most hits filed as inhibitors; actives 3% (n = 360,000); purified TGR, DTNB reduction, TNB absorbance 405 nm; also: % is scaled to controls: 0 for no effect and ±100 for the full control effect; nearly all actives have a fitted effect of over 60% in size
#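 First, TGR (20 nM dispensed) and NADPH were mixed with compound. Second, a 15 min room-temperature incubation followed. Third, further NADPH and then DTNB were added to start the reaction. Finally, TNB absorbance was monitored kinetically.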
# SARS PLP yeast: blocks SARS-CoV papain-like protease in a yeast assay. Potency, µM (titrated, usually from 32.9 µM), without a hit: at the highest dose activity, positive = growth rescue, usual class: activators. actives 0.19% (n = 330,000). S. cerevisiae expressing SARS-CoV PLpro, growth rescue. AID 485353; calls by dose curve; also: 0% is about no effect; nearly all actives have a fitted effect of over 55% in size
# * = called active by the depositor; ? = inconclusive; nt = no result given; [ ] = remark or other dose. Unless noted, calls follow the shape of the dose curve; as a rule, active = well fitted curve in the direction sought with a large enough effect; inconclusive = small, poorly fitted or top-dose-only effect, or another doubt; inactive = no such curve, though single readings can be large; an effect the other way counts as inactive or inconclusive. Potency is read from the fitted curve at half-maximal effect.
SMILES,Pf growth 96h,Pf growth 48h,Sm TGR inh,SARS PLP yeast
O=C1/C(=C\c2ccco2)NC(=S)N1c1ccccc1,?,53%,-13%,-1%
Cc1ccccc1C(=O)N(C)c1ccccc1C(=O)NCc1ccccc1,35%,5%,1%,25%
COCCn1c(SCC(=O)Nc2nnc(C)s2)nnc1-c1ccncc1,?,17%,4%,-1%
CN1C(=O)C(C)(C)c2cc(S(=O)(=O)NCC3CCC(C(=O)NCc4ccccc4)CC3)ccc21 (stereo unspecified),16%,-19%,7%,21%
Cc1cccc(COCC(Cc2ccccc2)N2CCN(C(=O)c3cccc(Cl)c3)CCC2=O)c1 (stereo unspecified),12µM*,?,-16%,10%
COc1ccc(S[C@@H](CCN2CC[C@H](C)CCC2=O)c2ccccc2)cc1,?,8.3µM*,40µM*,-1%
OC(CN1CCN(C(c2ccccc2)c2ccccc2)CC1)c1ccc(Br)cc1 (stereo unspecified),1.3µM*,nt,10%,3%
CC(=O)N1c2ccc(S(=O)(=O)NCC3CCC(C(=O)N4CCCCC4)CC3)cc2CC1C (stereo unspecified),2%,-14%,3%,2%
C=C(C)C1Cc2c(C)nn(-c3nc(C)cc(C)n3)c2C1 (stereo unspecified),13µM*,?,?,-5%
CCCCCCN(C(=O)CCCCCN1C(=O)NC(c2ccc(Cl)cc2)C(C(=O)OCc2ccccc2)=C1C)C(C(=O)NCCCC)c1ccc(OCC(=O)OC)c(C(=O)OC)c1 (stereo unspecified),?,7.4µM*,0%,-12%
COc1ccc(Cl)cc1NC(=O)C(C)n1c(=O)cc(C(F)(F)F)c2c(C)nn(C)c21 (stereo unspecified),nt,nt,-9%,nt
CCOC(=O)C1=C(C)N=C2SC(C)C(=O)N2C1c1cccc(F)c1 (stereo unspecified),?,nt,?,2%
COc1ccc(-c2cc(C)no2)cc1S(=O)(=O)NCc1cccs1,nt,nt,12%,nt
O=C(Nc1ccc(F)cc1F)c1cc2nc3c(c(C(F)(F)F)n2n1)CCCC3,10µM*,129%,0%,19%
O=C(CCc1c[nH]c2ccccc12)NCc1ccc2c(c1)OCO2,-1%,-2%,8%,-1%
COc1cccc(-c2nc(CS(=O)CC(=O)NC(C)CCc3ccccc3)c(C)o2)c1 (stereo unspecified),?,22%,10µM*,?
CCc1cc(=O)[nH]c(SCC(=O)NCc2ccc3c(c2)OCO3)n1,5%,1%,1%,1%
O=C(Nc1ccc(F)cc1F)c1ccc2nc(N3CCOCC3)sc2c1,12µM*,80%,-1%,5%
O=C1N(Cc2cccc(Cl)c2)C[C@@H]2C[C@@H](c3cccc4cccnc34)N3CCC[C@@]123,?,?,-30%,0%
O=C(OCn1ncc(Br)c(Br)c1=O)c1ccc(F)cc1,?,nt,2µM*,-46%
COCCNc1nnc(SCC(=O)c2c[nH]c3ccccc23)s1,?,8.3µM*,4%,-4%
Cc1cc(C)nc(N2CCCC(C(=O)Nc3cccc(Cl)c3)C2)n1 (stereo unspecified),-4%,?,0%,0%
Cc1nnc(NC(=O)NCN2C(=O)C3C4C=CC(C4)C3C2=O)s1 (stereo unspecified),3.7µM*,?,11%,5%
CCCn1c(N)c(N2CCCCC2)c(=O)n(CC(=O)Nc2ccccc2)c1=O,-2%,nt,-5%,11%
Cc1cc(N2CCC(C)CC2)nc2ccc(NC(=O)/C=C/c3cccc(Cl)c3)cc12,nt,nt,1%,nt
SMILES,Pf growth 96h,Pf growth 48h,Sm TGR inh,SARS PLP yeast
O=C(CSc1nnc(NC(=O)c2ccccc2F)s1)NCC1CCCO1 (stereo unspecified),85%,69%,-2%,9%
Cc1cccc(CC(=O)N2CC(=O)Nc3ccc(C)cc3C2c2ccc(F)cc2)c1 (stereo unspecified),nt,nt,5%,nt
O=C(NCc1ccccc1)c1ccc(CS(=O)(=O)c2ccccc2)o1,10µM*,nt,-10%,-1%
Nc1nc(-n2cnnc2)nn1-c1ccccc1,2%,7%,1%,-3%
COc1ccc(Nc2nc3cc(Cl)c(Cl)cc3n3cnnc23)cc1Cl,nt,nt,-13%,nt
CN1C(=O)C(Cc2cccc3ccccc23)C(=O)N(C)C1=O,16%,-2%,14µM*,0%
S=C(NCc1cccnc1)Nc1cc(Cl)cc(Cl)c1,?,2.9µM*,28µM*,0%
CCC(C)(C)n1nnnc1C(c1cc2cc3c(cc2[nH]c1=O)OCO3)N1CCCCC1 (stereo unspecified),0%,?,0%,-3%
CCOc1ccc(S(=O)(=O)Nc2cc(S(=O)(=O)N(CC)CC)ccc2N2CCCC2)cc1,1.3µM*,7.4µM*,-23%,10%
CCCN(CCC)C(=O)Cn1ccc(=N)c2ccccc21,nt,1.7µM*,5%,-5%
CC(=O)Oc1cc2c(C(=O)NCCCN3CCOCC3)c(C)oc2c2ccccc12,12%,?,35µM*,-4%
CCOC(=O)N1CCN(C(=O)Nc2cccc(Cl)c2)CC1,12µM*,nt,1%,-4%
Cc1nnc(SCCn2c(N3CCCCCC3)nc3c2c(=O)[nH]c(=O)n3C)s1,49%,-12%,-2%,-2%
Cc1ccccc1NC(=O)COc1ccc(Br)cc1CNCCCO,1.9µM*,?,-3%,1%
Cc1ccc(NC(=S)Nc2ccc3cn[nH]c3c2)c(C)c1,15%,10%,-7%,1%
Cc1ccccc1NNC(N)=S,62%,406%,-11%,0%
CCC1=Nc2cc(C(=O)N3CCC(C)CC3)ccc2Sc2ccc(C)cc21,nt,nt,-2%,nt
Cc1ccc(C)c(C(=O)C(C)Sc2nc3nn(-c4ccccc4)c(=O)c-3c3n2CCCCC3)c1 (stereo unspecified),9.3µM*,?,-1%,6%
Fc1ccccc1NC(=S)NN(Cc1ccccc1)c1ccccc1,nt,-26%,2%,8%
CCOc1ccc2nc(NC(=O)C3CSC4(C)CCC(=O)N34)sc2c1 (stereo unspecified),14%,22%,0%,-6%
O=C(CSCc1ccccc1Cl)N1CCN(c2ccc(F)cc2)CC1,nt,nt,-5%,nt
CN1CCCCC1CCN1c2ccccc2Sc2ccc(S(C)=O)cc21 (stereo unspecified),1.5µM*,?,?,-4%
O=C(/C=C/c1ccccc1Cl)c1cccnc1,66%,nt,13µM*,-43%
COc1ccc(-c2csc3ncnc(N4CCN(S(=O)(=O)c5ccc(C(C)=O)cc5)CC4)c23)cc1,2.3µM*,1.7µM*,4%,-1%
COc1ccc(OC)c(S(=O)(=O)n2nnc3cc(Cl)ccc32)c1,-6%,-20%,-6%,-4%
